Test [1] deals with Human papillomavirus type 1a protein E7 (residues 44-93). Briefly: HPV1a E7 fragment binders on microarrays, primary screen, biochemical, small-molecule microarray, residues 44-93, 635 nm fluorescence (AID 1108).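 Also: E7 fragment applied at 1 µg/mL in TBST for 1 h at 4 C; score combines spot fluorescence with its signal to noise ratio.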 As to conditions: small-molecule microarray binding, fluorescence 635 nm; higher = more signal.
The nature of test [2]: modulators of HCV replicon luciferase signal, primary screen, HCV replication inhibitor project, Huh7 cells, luciferase reporter (AID 1109).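 Also: huh7 hepatoma cells harbouring a luciferase neomycin HCV replicon reporter; luciferase luminescence as measure of HCV replicon replication; test concentration not given here.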 Conditions: 48 h, higher = more signal.
The target in test [3] is Left-right determination factor 2 (Homo sapiens) (UniProt O00292). Briefly: LEFTY2 binders on small-molecule microarrays, primary screen, biochemical, small-molecule microarray, 635 nm fluorescence scan (AID 1110). Conditions: LEFTY2 binding, higher = more signal.
Test [4] addresses Calmodulin-1 (Homo sapiens) (UniProt P0DP23). The experiment in a line: CALM1 binders on microarrays, EGTA buffer, profiling panel, biochemical, small-molecule microarray, Cy5-labelled CALM1 (AID 1111).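 Also: labelled calmodulin applied in Tris saline Tween buffer holding calcium plus EGTA and DTT.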 Conditions: Cy5-CALM1 binding fluorescence, higher = more signal.
Test [5] has the same target. Briefly: calcium-bound CALM1 binders on microarrays, profiling panel, artefact control for SMM control-protein annotation, biochemical, small-molecule microarray, Cy5-labelled CALM1, plus calcium (AID 1112).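 Also: score merges spot fluorescence with signal to noise from triplicate slides.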 As to conditions: Cy5-CALM1 binding fluorescence, higher = more signal.
Test [6] can be described thus: small-molecule microarray binders of probe aWnt5a, primary screen, biochemical, biotinylated probe, 635/667 nm fluorescence (AID 1113).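 Also: score merges 667 nm fluorescence intensity with signal-to-noise per printed feature.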 As to conditions: higher = more signal.
The nature of test [7]: small-molecule microarray binders of probe aShh, primary screen, biochemical, biotinylated probe, 635/667 nm fluorescence (AID 1114).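 Also: probe is biotin-labelled aShh protein from a stem cell growth factor screen; measures binding of labelled protein to compounds printed on the slide; score merges feature fluorescence at 667 nm with signal-to-noise.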 Conditions: higher = more signal.
Test [8] can be described thus: small-molecule microarray binders of probe aNog, primary screen, biochemical, biotinylated probe, 635/667 nm fluorescence (AID 1115).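 Also: probe is biotinylated aNog protein used at 0.15 µg/mL for 1 h at 4 C; z-score combines 667 nm fluorescence of each spot with its signal to noise.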 As to conditions: higher = more signal.
Test [9] addresses Torsin-1A-interacting protein 1 (Homo sapiens) (UniProt Q5JTV8). The experiment in a line: LAP1 binders from COS7 cell lysate, primary screen, small-molecule microarray, 635/667 nm fluorescence (AID 1116). Conditions: COS7-hLAP1 lysate binding, 635 nm fluorescence, higher = more signal.
For test [10], the target named is Alpha-bungarotoxin (Bungarus multicinctus) (UniProt P60615). Briefly: alpha-bungarotoxin binders on microarray, profiling panel, artefact control for SMM control protein annotation, biochemical, small-molecule microarray, Alexa647 label, 635/667 nm fluorescence (AID 1117). Conditions: alpha-BTX-A647 binding fluorescence, higher = more signal.
Chain of Alpha-bungarotoxin (Bungarus multicinctus) (P60615 whole entry, looked up): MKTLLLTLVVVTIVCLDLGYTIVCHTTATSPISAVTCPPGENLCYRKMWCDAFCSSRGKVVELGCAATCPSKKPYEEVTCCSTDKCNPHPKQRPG

Chain of Torsin-1A-interacting protein 1 (Homo sapiens) (Q5JTV8 whole entry, looked up): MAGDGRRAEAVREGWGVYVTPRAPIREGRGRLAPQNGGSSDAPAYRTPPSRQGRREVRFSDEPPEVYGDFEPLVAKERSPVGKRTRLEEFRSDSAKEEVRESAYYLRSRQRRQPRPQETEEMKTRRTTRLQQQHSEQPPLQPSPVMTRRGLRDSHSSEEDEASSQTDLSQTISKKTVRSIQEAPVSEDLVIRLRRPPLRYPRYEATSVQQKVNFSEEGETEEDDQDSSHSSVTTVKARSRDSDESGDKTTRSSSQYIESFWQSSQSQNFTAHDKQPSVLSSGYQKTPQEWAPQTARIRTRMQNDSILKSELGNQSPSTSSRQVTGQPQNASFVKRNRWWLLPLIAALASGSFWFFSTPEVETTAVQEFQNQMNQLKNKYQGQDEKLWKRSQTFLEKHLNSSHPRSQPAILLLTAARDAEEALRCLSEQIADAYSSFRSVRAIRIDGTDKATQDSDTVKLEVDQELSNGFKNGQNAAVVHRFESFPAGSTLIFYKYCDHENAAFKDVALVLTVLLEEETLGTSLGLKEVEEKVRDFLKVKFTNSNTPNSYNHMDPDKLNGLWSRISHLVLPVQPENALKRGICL
Chain of Left-right determination factor 2 (Homo sapiens) (O00292 whole entry, looked up): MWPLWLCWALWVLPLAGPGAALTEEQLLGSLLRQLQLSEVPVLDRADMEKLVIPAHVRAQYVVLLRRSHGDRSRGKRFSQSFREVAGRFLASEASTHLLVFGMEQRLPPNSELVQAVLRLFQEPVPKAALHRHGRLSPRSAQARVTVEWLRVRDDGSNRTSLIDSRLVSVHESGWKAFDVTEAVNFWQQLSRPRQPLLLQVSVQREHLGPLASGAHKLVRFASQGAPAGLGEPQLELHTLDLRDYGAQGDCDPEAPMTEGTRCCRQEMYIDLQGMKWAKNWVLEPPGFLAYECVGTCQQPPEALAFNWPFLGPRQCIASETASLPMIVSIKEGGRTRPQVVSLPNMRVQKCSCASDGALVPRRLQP

As for `O=C1[C@H]2[C@H]3[C@H](O)[C@H](O)CC(=NOC[C@@H](O)COCc4ccco4)[C@@H]3CC[C@H]2C(=O)N1c1ccc(F)cc1F`, the composite z-score in test [1] was 0.427; in test [3], 0.74; in test [4], -0.616; in test [5] it was -1.01; in test [6] it was -0.0792; in test [7] it was -0.13. Besides, the composite z-score in test [8] was -0.236; in [9], 0.515; in test [10] it was -0.255. Further, the z-score in test [2] was 0.199.
Take `C[C@@H](c1ccccc1)N1C(=O)[C@H]2[C@H]3[C@H](O)[C@H](O)CC(=NOC[C@@H](O)COCc4ccco4)[C@@H]3CC[C@H]2C1=O`: the composite z-score in [1] is -0.856; in test [3], -0.433; in test [4], -0.495; in test [5], -0.307; in test [6], -0.124; in test [7] it was -0.0863. Also, the composite z-score was -0.413 in test [8], -0.375 in test [9] and 0.556 in [10]. Further, the z-score in test [2] was 0.816.
For the compound `CCN1C(=O)[C@H]2[C@H]3[C@H](O)[C@H](O)CC(=NOCc4ccccc4)[C@@H]3CC[C@H]2C1=O`, the composite z-score in test [1] was 0.515; in [3], 0.609; in test [4] it was 0.36; in test [5] it was -0.467; in test [6], -0.0819; in [7], -0.349. Also, the composite z-score in test [8] is -0.551; in test [9], 0.138; in test [10] it was 0.29. This compound also yielded a z-score in test [2] of -0.0462.
Consider `COC(=O)CC=C[C@@H](C)[C@@H](C=NO[C@@H](C)c1cc(-c2c(C)cc(C)cc2C)no1)OC`, for which the composite z-score in [1] is -1.29; in test [3], -0.627; in [4], -0.908; in test [5], -1.48; in [6], -0.295; in test [7], -0.2. In addition, the composite z-score is 0.531 in test [8], -1.75 in test [9] and -1.11 in [10]. For the same compound, in test [2], the z-score was -0.378.
For `CCOC(=O)[C@H](Cc1ccccc1)NC(=O)CCC1CC(OC(=O)NCCc2ccc(F)cc2)CC2(CCCC(COC(=O)NCC(c3ccccc3)c3ccccc3)O2)O1` (stereo not given in full), the composite z-score in test [1] is 1.33; in [3], 0.414; in test [4], 0.53; in [5] it was -0.658; in [6] it was -0.124; in test [7], -0.0146. Also, the composite z-score in test [8] was -0.0496; in test [9], 2.49; in [10], 0.0051. In test [2], the z-score turned out to be 0.0395.
Turning to `C[C@@H](c1ccccc1)N1C(=O)[C@H]2[C@H]3[C@H](O)C=CC(=O)[C@@H]3CC[C@H]2C1=O`, the composite z-score was -0.116 in test [1]; 0.657 in [3]; 0.0321 in [4]; -0.442 in test [5]; -0.192 in test [6]; -0.34 in test [7]. Besides, the composite z-score in [8] was -0.374; in test [9], 0.203; in [10], 0.0013. Besides, the z-score in [2] is -1.73.
Take `COc1ccccc1CN1C(=O)c2ccccc2[C@@H](C(=O)NCC(F)(F)F)[C@@H]1c1ccc(CO)cc1`: the composite z-score in test [1] is 1.44; in test [3] it was -0.155; in test [4], 0.313; in test [5], 0.229; in [6] it was -0.107; in test [7] it was 0.0446. Moreover, the figures for the composite z-score in test [8], in test [9] and in test [10] were -0.425, 0.488 and 0.472, respectively. Besides, the z-score in [2] was -1.26.
For the compound `O=C1C2=CC[C@H]3C(=O)N(Cc4ccc5c(c4)OCO5)C(=O)[C@H]3[C@H]2[C@H](O)[C@@H]2O[C@H]12`, the composite z-score in [1] is 0.631; in test [3], 0.341; in test [4], -0.306; in test [5], -0.502; in [6] it was -0.0495; in test [7], -0.346. The composite z-score was -0.0381 in test [8], 0.442 in [9] and 0.251 in [10]. The compound also gave a z-score in test [2] of -0.43.
In the case of `CCCCCCc1nc(CCCc2cc3c(c(CCCCCC)n2)[Si](C(C)C)(C(C)C)O[C@H]3c2ccccc2)cc2c1[Si](C(C)C)(C(C)C)O[C@H]2c1ccccc1`, the composite z-score in test [1] is 0.15; in [3], 0.109; in test [4], 0.146; in [5], -0.021; in [6], -0.148; in test [7], -0.0626. Further, the composite z-score in [8] was -0.213; in test [9], -0.0561; in test [10], 0.181. In [2], this compound showed a z-score of -0.904.
Take `CCCC[C@H]1OB(O)C[C@H]2C1=C(C)C[C@H]1C(=O)N(C)C(=O)[C@H]12`: the composite z-score in test [1] was 0.736; in [3] it was 0.654; in [4], -0.0405; in test [5], 0.06; in test [6], -0.0462; in [7] it was -0.243. Also, the composite z-score in [8] was 0.322; in test [9] it was -0.368; in test [10] it was 0.27. This compound also yielded a z-score in test [2] of -0.686.
For the compound `COC(=O)C1=C(C)N(Cc2ccccc2)[C@]23O[C@](C(=O)OC)(C(=O)N2[C@@H]1c1ccccc1)[C@H]1CCOC(=O)[C@H]13`, the composite z-score was 0.0415 in [1]; 0.548 in [3]; -0.348 in [4]; -0.832 in test [5]; -0.0482 in [6]; -0.0769 in test [7]. Further, the values for the composite z-score in test [8], in test [9] and in test [10] were 0.171, 0.333 and 0.0003, respectively. This compound also had a z-score in test [2] of 0.233.
`CC(C)CN1CCc2nc(-c3ccccc3)c3c(c2CC1)CO[C@@H](C)C3`: the composite z-score in [1] is -0.749; in test [3] it was 0.774; in test [4], -0.268; in test [5], -0.177; in test [6] it was 0.027; in test [7], 0.191. The composite z-score in [8] is -0.138; in test [9], 0.12; in test [10] it was 0.405. For the same compound, in test [2], the z-score is -0.747.
As to `COc1cccc([C@H]2Oc3ccc(OC)cc3C(=NOC(C)CN3CCCc4nc(C)c(C)cc43)[C@@H]2O)c1` (stereo not given in full), the composite z-score in test [1] is -0.508; in test [3] it was 0.37; in test [4] it was -0.789; in test [5], -0.582; in test [6], -0.0286; in [7] it was 0.151. Besides, the results for the composite z-score in test [8], in test [9] and in test [10] were -0.135, 0.74 and -0.618, respectively. This compound also had a z-score in test [2] of -1.12.
Turning to `C=CCOC(=O)[C@H]1[C@@H]2C(=O)O[C@@H](c3ccccc3)[C@@H](c3ccccc3)N2[C@@H](c2ccc(OCCOC(=O)[C@H]3C[C@H]4C(=O)N[C@@H](Cc5ccccc5)C(=O)N4[C@H]3c3ccc(O)cc3)cc2)[C@]12C(=O)Nc1ccccc12`, the composite z-score was 0.516 in test [1]; 0.933 in test [3]; 0.743 in test [4]; 0.0731 in test [5]; -0.0735 in test [6]; -0.0709 in test [7]. Further, the composite z-score in test [8] was -0.112; in [9], 0.985; in test [10], 1.46. Further, in test [2], the z-score is -1.32.
With `O=C1[C@H]2[C@H]3[C@H](O)[C@H](O)CC(=NOCc4ccccc4)[C@@H]3CC[C@H]2C(=O)N1C1CCCCC1`, the composite z-score in test [1] is 0.422; in [3] it was -0.102; in [4], -0.161; in [5] it was -0.408; in test [6], -0.206; in test [7] it was -0.265. Further, the composite z-score in [8] is -0.169; in test [9], 0.467; in test [10] it was -0.0059. This compound registered a z-score in test [2] of -1.11.
In the case of `CC(C)NC(=O)[C@@H]1c2ccccc2C(=O)N(CC23CC4CC(CC(C4)C2)C3)[C@H]1c1ccc(CO)cc1`, the composite z-score in test [1] was 1.36; in [3], 0.606; in test [4] it was 0.324; in test [5], -0.291; in [6], -0.0835; in test [7] it was 0.439. For the same compound, the composite z-score is -0.338 in [8], 0.774 in test [9] and 0.812 in [10]. Moreover, the z-score in test [2] was -1.67.
Turning to `COC(=O)[C@H](C)NC(=O)[C@@H](C)CO`, the composite z-score was 1.25 in test [1]; 0.5 in test [3]; 0.601 in test [4]; -0.369 in [5]; -0.0445 in test [6]; -0.0035 in test [7]. Also, the composite z-score in [8] stood at 0.243; in test [9], 0.924; in [10] it was 0.855. The compound also showed a z-score in [2] of -0.431.

Source of the values: PubChem BioAssay.
